# Reference: PubChem BioAssay AID1347142 (National Center for Advancing Translational Sciences (NCATS), 2019)
# Records with an inconclusive call do not appear. Calls of active or inactive are those of the source. Calls follow the shape of the dose curve; as a rule, active = well fitted inhibition curve with a large enough effect; inconclusive = small, poorly fitted or top-dose-only effect; inactive = no such curve, though single readings can be large or run the other way.
# Molecular target: N-terminal Xaa-Pro-Lys N-methyltransferase 1 (Homo sapiens) (UniProt Q9BV86)
# Sequence (Q9BV86 whole entry, looked up): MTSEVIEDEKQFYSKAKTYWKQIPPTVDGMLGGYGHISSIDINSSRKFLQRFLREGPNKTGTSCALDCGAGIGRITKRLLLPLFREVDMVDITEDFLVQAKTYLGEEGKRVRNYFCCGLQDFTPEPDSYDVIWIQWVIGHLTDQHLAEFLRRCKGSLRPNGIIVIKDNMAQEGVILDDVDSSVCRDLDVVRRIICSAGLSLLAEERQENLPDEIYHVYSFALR
# Test: qHTS Assay for Inhibitors of N-terminal methyltransferase 1 (NTMT1): ThioGlo3 Assay Confirmatory Screen, Round 1.
# Outline: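 Human NTMT1 at 125 nM was preincubated 1 min at room temperature with compounds at various concentrations or 1 uM RCC1-6 control. Substrate mix (100 uM SAM, 10 uM SAHH, 15 uM ThioGlo3) was added, and fluorescence (Ex 340/Em 450 nm) was read at start and after 30 min, normalized to background.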
# Also: nearly all actives have a fitted effect of over 80% in size.
# Potency is read from the fitted curve at half-maximal effect.
row,SMILES,Potency
1,COc1cc2c(NC3CCN(C)CC3)nc(N3CCCN(C)CC3)nc2cc1OCCCN1CCCC1,27.1 µM (active)
2,COc1cc2c(NC3CCN(C(C)C)CC3)nc(N3CCCN(c4ccccc4)CC3)nc2cc1OCCCN1CCCC1,17.1 µM (active)
3,COc1cc2c(NC3CCN(C(C)C)CC3)nc(N3CCCCC3)nc2cc1OCCCN1CCCC1,30.4 µM (active)
4,Nc1nc2c(ncn2[C@@H]2O[C@H](CO)[C@@H](O)[C@H]2O)c(=O)[nH]1,inactive
5,CSc1ncnc2c1ncn2C1OC(CO)C(O)C1O (stereo unspecified),inactive
6,Nc1ncnc2c1ncn2[C@H]1O[C@@H](CSCC[C@@H](N)C(=O)O)[C@H](O)[C@@H]1O,inactive
7,C[C@@H](Cc1ccccc1)Nc1ncnc2c1ncn2[C@@H]1O[C@H](CO)[C@@H](O)[C@H]1O,inactive
8,COc1cc2nc(N3CC[C@@H](N(C)C)C3)nc(NC3CC3)c2cc1OC,inactive
9,OC[C@H]1O[C@@H](n2cnc3cncnc32)[C@H](O)[C@@H]1O,2.41 µM (active)
10,COc1cc2c(NC3CCN(C(C)C)CC3)nc(N3CCCCCC3)nc2cc1OCCOCCN(C)C,21.5 µM (active)
11,COc1cc2nc(N3CCN(C(C)=O)CC3)nc(NC3CC3)c2cc1OC,21.5 µM (active)
12,COC1C(O)C(CO)OC1n1cnc2c(NC3CCCCC3)ncnc21 (stereo unspecified),inactive
13,CCN1CCCN(c2nc(NC3CCN(C(C)C)CC3)c3cc(OC)c(OCCCN4CCCCC4)cc3n2)CC1,24.1 µM (active)
14,COc1cc2c(NC3CCN(C(C)C)CC3)nc(N3CCCN(C4CCCCC4)CC3)nc2cc1OCCCN1CCCCC1,24.1 µM (active)
15,COc1cc2c(NC3CCN(C)CC3)nc(N3CCCN(C)CC3)nc2cc1OCCOCCN1CCCC1,27.1 µM (active)
16,COc1cc2c(NC3CCN(C(C)C)CC3)nc(N3CCCCC3)nc2cc1OCCCN1CCCCC1,21.5 µM (active)
17,COc1cc2nc(N3CCCN(C)CC3)nc(N(C)C)c2cc1OC,inactive
18,COc1cc2c(NC3CCN(C)CC3)nc(N3CCCCC3)nc2cc1OCCOCCN(C)C,24.1 µM (active)

row,SMILES,Potency
1,Nc1ncnc2c1ncn2[C@@H]1O[C@H](COP(=O)(O)OP(=O)(O)O)[C@@H](O)[C@H]1O,inactive
2,OC[C@H]1O[C@@H](n2cnc3c(NCc4ccccc4)ncnc32)[C@H](O)[C@@H]1O,inactive
3,CSc1nc(N)c2ncn([C@H]3O[C@H](COP(=O)(O)OP(=O)(O)O)[C@@H](O)[C@@H]3O)c2n1,inactive
4,Nc1nc2c(ncn2[C@@H]2O[C@H](CO)[C@@H](O)[C@@H]2O)c(=O)[nH]1,inactive
5,COc1cc2nc(N3CCN(C)CC3)nc(NC3CC3)c2cc1OC,27.1 µM (active)
6,Nc1ncnc2c1ncn2C1O[C@H](COP(=O)(O)O)[C@@H](O)[C@H]1O (stereo partly specified),inactive
7,COc1cc2c(NC3CCN(CC4CCCCC4)CC3)nc(N3CCCCCC3)nc2cc1OCCCN1CCCCC1,24.1 µM (active)
8,Nc1ncnc2c1ncn2[C@@H]1O[C@H](CO)C(O)[C@H]1O (stereo partly specified),1.36 µM (active)
9,CCNC(=O)[C@H]1O[C@H](n2cnc3c(N)nc(NCCc4ccc(CCC(=O)O)cc4)nc32)[C@@H](O)[C@@H]1O,inactive
10,COc1cc2c(NC3CCN(C(C)C)CC3)nc(N3CCC(F)(F)CC3)nc2cc1OCCCN1CCCC1,24.1 µM (active)
11,CSc1nc(N)c2ncn([C@@H]3O[C@H](COP(=O)(O)OP(=O)(O)O)C(O)[C@H]3O)c2n1 (stereo partly specified),inactive
12,COc1cc2nc(N3CCN(C)CC3)nc(NCCC3CC3)c2cc1OC,24.1 µM (active)
13,CCCN(C)CCCOc1cc2nc(N3CCCN(C)CC3)nc(NC3CCN(C)CC3)c2cc1OC,27.1 µM (active)
14,COc1cc2nc(NCCN(C)C)nc(NC3CC3)c2cc1OC,27.1 µM (active)
15,COc1cc2c(NC3CCN(C4CCCCC4)CC3)nc(N3CCCN(C)CC3)nc2cc1OCCOCCN(C)C,27.1 µM (active)
16,COc1cc2nc(N3CCCN(C)CC3)nc(NC3CCNCC3)c2cc1OC,21.5 µM (active)
17,OCC1OC(n2cnc3c(NO)ncnc32)C(O)C1O (stereo unspecified),3.83 µM (active)
18,COc1cc2c(NC3CCN(C(C)C)CC3)nc(N3CCCN(C)CC3)nc2cc1OCCCN1CCCCC1,24.1 µM (active)
